Results reported in PubChem BioAssay (Tox21).
Values joined by “and” are separate entries in the source; they are usually repeats but may differ in a detail not shown here. Equal entries are not always repeated. Results filed as inconclusive are left out. Entries that show only a call come without a potency. The source holds several records for some structures; these can differ, active in one and inactive in another. Active and inactive are the calls of the source. Unless noted, the call rests on the fitted dose curve; in most records, active means well fitted curve in the direction sought with a large enough effect in the repeat runs; inconclusive means weak or mixed curves; inactive means no such curve, though single readings can be large; an effect the other way counts as inactive or inconclusive.

Legend:
[1] = qHTS assay to identify small molecule antagonists of the androgen receptor (AR) signaling pathway using the MDA cell line in the presence of 0.5 nM R1881 - cell viability counter screen (AID 1259242); further: nearly all actives have a fitted effect of over 45% in size; further: potency means the concentration at half of the fitted maximal effect
In short: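 Human breast carcinoma MDA-kb2 cells, cultured without CO2, receive compounds alongside 0.5 nM (final) R1881 agonist. After 16 hr at 37C, viability is taken as live-cell protease signal.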

[2] = qHTS assay to identify small molecule HDAC inhibitors (AID 1259364);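 further: wild-type HCT-116 cells with endogenous class I/II HDAC activity; top concentration of the series differs between compounds; nearly all actives have a fitted effect of over 45% in size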
In short: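 After a 2 hr compound incubation (37C, 5% CO2), HCT-116 cells seeded at 1,500/well the day before received HDAC-Glo reagent; signal read as luminescence after 30 min at room temperature.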

[3] = qHTS assay to identify small molecule HDAC inhibitors - cell viability counter screen (AID 1259365); further: series mostly up to about 92 µM; nearly all actives have a fitted effect of over 50% in size
In short: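 Cytotoxicity was gauged in wild-type HCT-116 cells after a brief 2hr treatment with DMSO-dissolved compounds at 37C and 5% CO2, using CellTiter-Glo luminescence developed for 30min at room temperature.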

[4] = qHTS assay to identify small molecule agonists of the sonic hedgehog signaling (Shh) pathway - cell viability counter screen (AID 1259366); further: nearly all actives have a fitted effect of over 50% in size; further: potency means the concentration at half of the fitted maximal effect
In short: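 Stable Gli1-Luc NIH/3T3 clone, 2,000 cells/well. Compound exposure 24hr at 37C. Read-out: CellTiter-Fluor fluorescence.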

[5] = qHTS assay to identify small molecule antagonists of the sonic hedgehog signaling (Shh) pathway - cell viability counter screen (AID 1259367); further: nearly all actives have a fitted effect of over 55% in size; further: potency means the concentration at half of the fitted maximal effect
In short: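 Tox21 library chemicals were tested on a Gli1-Luc NIH/3T3 clone (2,000 cells/well) stimulated by conditioned medium; viability was quantified as fluorescence from CellTiter-Fluor reagent added at 23 hr.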

[6] = qHTS assay to identify small molecule agonists of the sonic hedgehog signaling (Shh) pathway (AID 1259368; calls by dose curve;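 further: NIH/3T3-derived 3T3Gli1-Luc cells carrying a stable Gli1-driven firefly luciferase reporter; series mostly up to about 92 µM; nearly all actives have a fitted effect of over 15% in size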)
In short: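 Stable NIH/3T3 Gli1-Luc reporter clone; 24 hr cpd exposure after a 4 hr settling period; luminescence endpoint.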

[7] = qHTS assay to identify small molecule antagonists of the sonic hedgehog signaling (Shh) pathway (AID 1259369; calls by dose curve; further: nearly all actives have a fitted effect of over 45% in size; further: potency means the concentration at half of the fitted maximal effect)
In short: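 Gli1 transcriptional reporter (firefly Luc) in NIH/3T3 background, conditioned-medium activated. 24hr exposure, luminescence endpoint.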

[8] = molecular target: Androgen receptor (Homo sapiens) (UniProt P10275); assay: qHTS assay to identify small molecule antagonists of the androgen receptor (AR) signaling pathway using the MDA cell line in the presence of 0.5 nM R1881 (AID 1259243); further: nearly all actives have a fitted effect of over 50% in size; further: potency means the concentration at half of the fitted maximal effect
In short: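 Cells: MDA-kb2 (MMTV-luc). Stimulus: 0.5 nM R1881. Time: 16 hr, 37C, no CO2. Detection: ONE-Glo luminescence after 30 min at RT.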

[9] = molecular target: Estrogen receptor (Homo sapiens) (UniProt P03372); assay: qHTS assay to identify small molecule antagonists of the estrogen receptor alpha (ER-alpha) signaling pathway using the BG1 cell line in the presence of 0.1 nM 17-beta-estradiol (AID 1259244); further: nearly all actives have a fitted effect of over 50% in size; further: potency means the concentration at half of the fitted maximal effect
In short: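 Seeding of stripped-serum-adapted VM7Luc4E2 cells, 24 h attachment, compound transfer, then 0.1 nM final 17beta-estradiol; after 22 h incubation, ONE-Glo reagent and luminescence reading.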

[10] = qHTS assay to identify small molecule phospholipidosis (PLD) inducers (AID 1259344; active means well fitted curve in the direction sought with a large enough effect; an effect the other way counts as inactive or inconclusive)
In short: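 Image-based: LipidTOX Red pit count/intensity per well and per cell; HepG2, 24 h compound at 37 C, PFA fixation, Hoechst counterstain.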

Sequence of Androgen receptor (Homo sapiens) (P10275 whole entry, looked up): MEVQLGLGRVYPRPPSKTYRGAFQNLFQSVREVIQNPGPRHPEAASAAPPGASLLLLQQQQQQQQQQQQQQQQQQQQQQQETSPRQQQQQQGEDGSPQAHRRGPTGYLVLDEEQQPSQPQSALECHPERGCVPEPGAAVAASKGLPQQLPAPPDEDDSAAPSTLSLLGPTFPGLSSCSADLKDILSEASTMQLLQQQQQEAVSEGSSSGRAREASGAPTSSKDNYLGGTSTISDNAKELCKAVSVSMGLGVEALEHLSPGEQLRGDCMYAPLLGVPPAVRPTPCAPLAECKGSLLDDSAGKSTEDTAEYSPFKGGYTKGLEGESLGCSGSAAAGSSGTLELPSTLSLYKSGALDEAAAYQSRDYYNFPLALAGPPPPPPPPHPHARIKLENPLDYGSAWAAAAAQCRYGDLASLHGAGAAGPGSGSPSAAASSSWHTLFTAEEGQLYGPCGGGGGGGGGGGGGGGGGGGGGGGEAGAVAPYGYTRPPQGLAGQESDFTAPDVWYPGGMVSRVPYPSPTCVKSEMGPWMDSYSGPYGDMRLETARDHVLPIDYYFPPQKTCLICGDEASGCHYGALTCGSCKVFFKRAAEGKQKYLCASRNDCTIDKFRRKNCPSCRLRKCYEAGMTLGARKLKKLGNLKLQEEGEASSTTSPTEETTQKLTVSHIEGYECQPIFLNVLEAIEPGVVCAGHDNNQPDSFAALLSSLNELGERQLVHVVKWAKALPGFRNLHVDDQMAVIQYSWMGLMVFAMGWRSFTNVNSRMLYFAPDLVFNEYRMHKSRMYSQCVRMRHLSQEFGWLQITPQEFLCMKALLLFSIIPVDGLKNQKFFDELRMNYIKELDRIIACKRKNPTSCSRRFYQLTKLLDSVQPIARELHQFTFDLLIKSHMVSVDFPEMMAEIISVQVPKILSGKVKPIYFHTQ
Sequence of Estrogen receptor (Homo sapiens) (P03372 whole entry, looked up): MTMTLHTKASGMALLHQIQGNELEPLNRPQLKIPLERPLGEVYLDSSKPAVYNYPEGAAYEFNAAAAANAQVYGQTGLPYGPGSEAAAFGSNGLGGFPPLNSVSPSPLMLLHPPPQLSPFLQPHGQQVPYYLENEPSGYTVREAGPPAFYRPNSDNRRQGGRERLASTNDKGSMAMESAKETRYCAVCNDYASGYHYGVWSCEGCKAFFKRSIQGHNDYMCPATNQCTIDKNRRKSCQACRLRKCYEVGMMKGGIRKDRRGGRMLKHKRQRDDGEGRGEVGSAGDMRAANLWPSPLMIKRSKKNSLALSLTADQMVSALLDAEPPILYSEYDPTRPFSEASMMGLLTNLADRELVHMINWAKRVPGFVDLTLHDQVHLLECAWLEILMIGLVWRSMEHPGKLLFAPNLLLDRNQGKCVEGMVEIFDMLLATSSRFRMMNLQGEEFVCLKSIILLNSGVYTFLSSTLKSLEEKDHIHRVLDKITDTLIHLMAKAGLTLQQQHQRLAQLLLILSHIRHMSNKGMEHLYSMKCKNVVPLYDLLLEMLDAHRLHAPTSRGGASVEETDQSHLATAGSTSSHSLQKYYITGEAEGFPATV

| Compound | Potency [1] | Potency [2] | Potency [3] | Potency [4] | Potency [5] | Potency [6] | Potency [7] | Potency [8] | Potency [9] | Potency [10] |
| --- | --- | --- | --- | --- | --- | --- | --- | --- | --- | --- |
| CN(C)CCCN1c2ccccc2CCc2ccccc21 | inactive | inactive | inactive | inactive | inactive | inactive | 8.63 µM (active) and 4.73 µM (active) | – | – | – |
| C=CC(=C)CCC=C(C)C | inactive | inactive | inactive | – | inactive | inactive | inactive | – | – | – |
| O=C1NCN(c2ccccc2)C12CCN(CCCC(c1ccc(F)cc1)c1ccc(F)cc1)CC2 | 29.8 µM (active) | inactive | inactive | – | – | inactive | – | – | – | – |
| C=CCCCCCCC=C | inactive | – | inactive | – | – | inactive | 30.7 µM (active) | – | – | – |
| OCCCc1cccnc1 | – | inactive | inactive | inactive | inactive | inactive | inactive | inactive | inactive | – |
| CC(C)(c1cc(Br)c(OCCO)c(Br)c1)c1cc(Br)c(OCCO)c(Br)c1 | – | inactive | inactive | – | inactive | inactive | 1.89 µM (active) | 23.8 µM (active) | – | – |
| CCCC(=O)OCC(COC(=O)CCC)OC(=O)CCC | – | inactive | inactive | inactive | inactive | inactive | inactive | inactive | inactive | – |
| CCN=c1cc2oc3cc(NCC)c(C)cc3c(-c3ccccc3C(=O)OCC)c-2cc1C | – | inactive | – | – | inactive | inactive | 1.08 µM (active) and 545 nM (active) | 122 nM (active) and 217 nM (active) | 86 nM (active) and 306 nM (active) | – |
| CCCCCCCCCCCCN(CCO)CCO | – | inactive | inactive | – | – | inactive | 21.6 µM (active) | 48.4 µM (active) | – | – |
| C/C=C/C(=O)C1=C(C)CCCC1(C)C | – | inactive | inactive | inactive | inactive | inactive | – | – | inactive | – |
| C[C@@]12C(=O)OC(=O)[C@]1(C)C1CCC2O1 | – | – | – | 1.5 µM (active) | 3.76 µM (active) | inactive | 1.68 µM (active) | – | 6.68 µM (active) | inactive |
| O[C@@H](c1cc(C(F)(F)F)nc2c(C(F)(F)F)cccc12)[C@H]1CCCCN1 | – | inactive | inactive | 29.8 µM (active) | 29.8 µM (active) | inactive | 23.7 µM (active) | – | inactive | inactive |
| CS(C)(=O)=O | – | inactive | inactive | inactive | inactive | inactive | inactive | – | inactive | – |
| CC1=CP(=O)(c2ccccc2)CC1 (stereo not given) | – | inactive | inactive | inactive | inactive | inactive | inactive | – | inactive | – |
| Nc1ccc2cc3ccc(N)cc3nc2c1 | – | inactive | – | – | – | inactive | inactive | inactive and 10.6 µM (active) | – | inactive |
| O=C(O)Cc1ccc(OCCNC[C@H](O)c2ccccc2)cc1 | – | inactive | inactive | inactive | – | inactive | – | inactive | inactive | inactive |
| CO[C@H]1C=CO[C@@]2(C)Oc3c(C)c(O)c4c(O)c(cc(O)c4c3C2=O)NC(=O)/C(C)=C\C=C/[C@H](C)[C@H](O)[C@@H](C)[C@@H](O)[C@@H](C)[C@H](OC(C)=O)[C@@H]1C | – | – | inactive | 13.8 µM (active) | 15.5 µM (active) | inactive | 13.8 µM (active) | – | 54.9 µM (active) | inactive |
| Cc1cc2c(C(C)C)c(O)c(O)c(C=O)c2c(O)c1-c1c(C)cc2c(C(C)C)c(O)c(O)c(C=O)c2c1O | – | inactive | inactive | – | – | inactive | – | – | inactive | inactive |
| CCN(CC)CCOc1ccc(C(O)(Cc2ccc(Cl)cc2)c2ccc(C)cc2)cc1 (stereo not given) | – | inactive | inactive | – | – | inactive | 5.96 µM (active) | – | inactive | inactive |
| O=C1NCCN1CCN1CCC(c2cn(-c3ccc(F)cc3)c3ccc(Cl)cc23)CC1 | – | inactive | inactive | 18.8 µM (active) | – | inactive | 13.3 µM (active) | – | 8.41 µM (active) | inactive |
| CCC(C)c1cc([N+](=O)[O-])cc([N+](=O)[O-])c1OC(=O)OC(C)C (stereo not given) | – | inactive | inactive | – | 68.6 µM (active) | inactive | 21.7 µM (active) | 38.6 µM (active) | – | – |
| C[n+]1c2cc(N)ccc2cc2ccc(N)cc21 (tested in a mixture with another compound) | – | inactive | inactive | – | – | inactive | – | 13.3 µM (active) | – | inactive |
| S=P(N1CC1)(N1CC1)N1CC1 | – | – | inactive | – | 57.4 µM (active) | inactive | 22.9 µM (active) | – | inactive | inactive |
| COCC(=O)O[C@]1(CCN(C)CCCc2nc3ccccc3[nH]2)CCc2cc(F)ccc2[C@@H]1C(C)C | – | inactive | inactive | 13.3 µM (active) | 26.6 µM (active) | inactive | 13.3 µM (active) | 16.8 µM (active) | – | – |
| N#CSCSc1nc2ccccc2s1 | – | – | inactive | 10.9 µM (active) | 24.3 µM (active) | inactive | 1.93 µM (active) | inactive | – | – |
| O=C(O)c1cccc(Cl)n1 | – | inactive | inactive | inactive | – | inactive | 30.6 µM (active) | inactive | inactive | – |
| CO[Si](CCCNCCNCCN)(OC)OC | – | inactive | inactive | inactive | inactive | inactive | inactive | inactive | inactive | – |
| OCCN1CN(CCO)CN(CCO)C1 | – | inactive | inactive | inactive | inactive | inactive | – | – | inactive | – |
| c1cc(OCC2CO2)cc(OCC2CO2)c1 (stereo not given) | – | – | inactive | 21.5 µM (active) | 60.6 µM (active) | inactive | 19.2 µM (active) | 48.2 µM (active) | 48.2 µM (active) | – |
| Clc1cccnc1 | – | – | inactive | inactive | inactive | inactive | inactive | inactive | inactive | – |
